Reference: PubChem BioAssay AID1159580 (chemical genetic matrix, 2015)
Several values for one entry are separate records, joined by “and”; a condition that tells them apart may be missing. Equal values may be shown once. Screen size: about 5,500 compounds; about 2,000 (36%) were called active. Another 18% or so got no clear call; they are omitted. No stated cut-off is given here; in the data, active means normalized growth mostly below about 0.91 (no sharp cut-off); inconclusive means no clear call, values can overlap the other calls; inactive means mostly above about 0.92. This is one part of the list.

Test: chemical genetic growth profiling, strain panel (AID 1159580);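 further: tested at 20 µM; growth read once vehicle control cultures reached saturation at 30 °C; 1 = growth at the plate median or of vehicle wells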
Details: S. cerevisiae deletion strains, growth OD

Measured: normalized growth

Cc1ccc(O)cc1
inactive: locus YAL013W, strain DEP1, stronger effect = lower value 1.02 | locus YAL021C, strain ccr4, stronger effect = lower value 1.04 | locus YAL026C, strain drs2, stronger effect = lower value 1.03 | locus YAL030W, strain snc1, stronger effect = lower value 1.02 | locus YBL061C, strain skt5, stronger effect = lower value 1.02 | locus YBR009C, strain hhf1, stronger effect = lower value 1.03 | locus YBR021W, strain FUR4, stronger effect = lower value 1.07 | locus YBR023C, strain chs3, stronger effect = lower value 1.02 | locus YBR171W, strain sec66, stronger effect = lower value 1.02 | locus YBR229C, strain ROT2, stronger effect = lower value 1.02 | locus YBR231C, strain swc5, stronger effect = lower value 0.992 | locus YBR279W, strain paf1, stronger effect = lower value 1.02 | locus YCL011C, strain gbp2, stronger effect = lower value 1.02 | locus YCL016C, strain dcc1, stronger effect = lower value 1.01 | locus YCL029C, strain bik1, stronger effect = lower value 0.985 | locus YCL061C, strain MRC1, stronger effect = lower value 1.02 | locus YCL069W, strain vba3, stronger effect = lower value 1.02 | locus YCR088W, strain abp1, stronger effect = lower value 1.01 | locus YDL005C, strain med2, stronger effect = lower value 1.03 | locus YDL035C, strain GPR1, stronger effect = lower value 1.01 | locus YDL040C, strain nat1, stronger effect = lower value 1.01 | locus YDL074C, strain BRE1, stronger effect = lower value 1.03 | locus YDL101C, strain DUN1, stronger effect = lower value 1.03 | locus YDL134C, strain PPH21, stronger effect = lower value 1.05 | locus YDL185W, strain tfp1, stronger effect = lower value 0.99 | locus YDL192W, strain arf1, stronger effect = lower value 1.04 | locus YDR001C, strain nth1, stronger effect = lower value 1.02 | locus YDR069C, strain doa4, stronger effect = lower value 1.04 | locus YDR101C, strain arx1, stronger effect = lower value 0.98 | locus YDR137W, strain rgp1, stronger effect = lower value 1.04 | locus YDR159W, strain sac3, stronger effect = lower value 1 | locus YDR162C, strain NBP2, stronger effect = lower value 1.03 | locus YDR195W, strain ref2 1.01 | locus YDR297W, strain sur2, stronger effect = lower value 1.03 | locus YDR318W, strain mcm21, stronger effect = lower value 1.01 | locus YDR334W, strain swr1, stronger effect = lower value 1.02 | locus YDR335W, strain msn5, stronger effect = lower value 1.02 | locus YDR388W, stronger effect = lower value 1.02 | locus YDR392W, strain spt3, stronger effect = lower value 0.916 | locus YDR502C, strain sam2, stronger effect = lower value 0.979 | locus YEL003W, strain gim4, stronger effect = lower value 1.01 | locus YEL037C, strain rad23, stronger effect = lower value 1.01 | locus YEL061C, strain CIN8 (second series), stronger effect = lower value 1.01 | locus YEL061C, strain CIN8, stronger effect = lower value 1.02 | locus YER015W, strain faa2, stronger effect = lower value 1.01 | locus YER016W, strain bim1, stronger effect = lower value 1.01 | locus YER110C, stronger effect = lower value 0.991 | locus YER111C, strain swi4, stronger effect = lower value 1.01 | locus YER155C, strain BEM2 (second series), stronger effect = lower value 1.03 | locus YER155C, strain BEM2, stronger effect = lower value 1.02 | locus YER167W, strain BCK2, stronger effect = lower value 1.03 | locus YFR010W, strain ubp6, stronger effect = lower value 1.02 | locus YGL078C, strain dbp3, stronger effect = lower value 0.989 | locus YGL086W, strain mad1, stronger effect = lower value 1.01 | locus YGL167C, strain pmr1, stronger effect = lower value 1.01 | locus YGL173C, strain kem1, stronger effect = lower value 1.04 | locus YGL227W, strain vid30, stronger effect = lower value 1.02 | locus YGL240W, strain doc1, stronger effect = lower value 1.02 | locus YGL248W, strain PDE1, stronger effect = lower value 1.07 | locus YGL253W, strain hxk2, stronger effect = lower value 1.03 | locus YGR135W, strain pre9, stronger effect = lower value 1.01 | locus YGR229C, strain SMI1, stronger effect = lower value 1.04 | locus YGR252W, strain gcn5, stronger effect = lower value 0.966 | locus YHR013C, strain ard1, stronger effect = lower value 1.02 | locus YHR027C, strain rpn1, stronger effect = lower value 1.02 | locus YHR030C, strain SLT2, stronger effect = lower value 1.03 and 1 | locus YHR079C, strain IRE1 (second series), stronger effect = lower value 1.01 | locus YHR079C, strain IRE1, stronger effect = lower value 1 | locus YHR094C, strain hxt1, stronger effect = lower value 0.99 | locus YHR129C, strain ARP1, stronger effect = lower value 1.03 | locus YHR142W, strain chs7, stronger effect = lower value 1.03 | locus YHR200W, strain rpn10, stronger effect = lower value 1.01 | locus YIL066C, strain RNR3, stronger effect = lower value 1.06 | locus YIL073C, strain SPO22, stronger effect = lower value 1.03 | locus YIL125W, strain kgd1, stronger effect = lower value 0.994 | locus YIR030C, strain dcg1, stronger effect = lower value 1.01 | locus YJL092W, strain hpr5, stronger effect = lower value 1.02 | locus YJL095W, strain BCK1 (second series), stronger effect = lower value 1.01 | locus YJL095W, strain BCK1, stronger effect = lower value 1.07 and 1.02 | locus YJL115W, strain asf1, stronger effect = lower value 1.01 | locus YJL129C, strain trk1, stronger effect = lower value 1.01 | locus YJL134W, strain LCB3, stronger effect = lower value 1.02 | locus YJL154C, strain vps35, stronger effect = lower value 1.03 | locus YJL164C, strain tpk1, stronger effect = lower value 1.02 | locus YJL166W, strain qcr8, stronger effect = lower value 1.02 | locus YJL168C, strain set2, stronger effect = lower value 0.994 | locus YJL187C, strain SWE1 (second series), stronger effect = lower value 1.04 | locus YJR043C, strain POL32, stronger effect = lower value 1.01 | locus YJR066W, strain TOR1, stronger effect = lower value 0.987 | locus YKL009W, strain mrt4, stronger effect = lower value 1.01 | locus YKL068W, stronger effect = lower value 1 | locus YKL085W, strain MDH1 (second series), stronger effect = lower value 1 | locus YKL085W, strain MDH1, stronger effect = lower value 1 | locus YKL160W, strain elf1, stronger effect = lower value 1.01 | locus YKR001C, strain vps1, stronger effect = lower value 0.998 | locus YKR026C, strain gcn3, stronger effect = lower value 1.02 | locus YKR091W, strain srl3, stronger effect = lower value 1.02 | locus YLL001W, strain dnm1, stronger effect = lower value 0.984 | locus YLL026W, stronger effect = lower value 1.01 | locus YLL041C, strain sdh2, stronger effect = lower value 1.02 | locus YLR027C, strain aat2, stronger effect = lower value 1.03 | locus YLR039C, strain RIC1, stronger effect = lower value 1.05 | locus YLR058C, strain SHM2, stronger effect = lower value 1.04 | locus YLR102C, strain apc9, stronger effect = lower value 0.993 | locus YLR113W, strain HOG1, stronger effect = lower value 1.01 | locus YLR221C, strain rsa3, stronger effect = lower value 1.03 | locus YLR258W, strain gsy2, stronger effect = lower value 1.01 | locus YLR262C, strain YPT6 (second series), stronger effect = lower value 1.04 | locus YLR262C, strain YPT6, stronger effect = lower value 1.07 | locus YLR268W, strain sec22, stronger effect = lower value 0.998 | locus YLR320W, strain mms22, stronger effect = lower value 1.02 | locus YLR330W, strain CHS5, stronger effect = lower value 1.03 | locus YLR342W, strain FKS1 (second series), stronger effect = lower value 1.08 | locus YLR342W, strain FKS1, stronger effect = lower value 1.02 | locus YLR357W, strain rsc2, stronger effect = lower value 1.01 | locus YLR370C, strain arc18, stronger effect = lower value 1.01 | locus YLR371W, strain rom2, stronger effect = lower value 1.02 | locus YLR384C, strain iki3, stronger effect = lower value 1.02 | locus YLR418C, strain cdc73, stronger effect = lower value 1.04 | locus YML016C, strain PPZ1, stronger effect = lower value 1.04 | locus YML032C, strain rad52, stronger effect = lower value 1 | locus YML120C, strain ndi1, stronger effect = lower value 1.01 | locus YML124C, strain tub3, stronger effect = lower value 0.999 | locus YMR058W, strain fet3, stronger effect = lower value 1.03 | locus YMR078C, strain ctf18, stronger effect = lower value 1 | locus YMR125W, strain sto1, stronger effect = lower value 1.03 | locus YMR129W, stronger effect = lower value 1.01 | locus YMR205C, strain PFK2, stronger effect = lower value 1.03 | locus YMR223W, strain ubp8, stronger effect = lower value 1.02 | locus YMR231W, strain pep5, stronger effect = lower value 1.02 | locus YMR263W, strain SAP30, stronger effect = lower value 1.02 | locus YMR307W, strain GAS1, stronger effect = lower value 1.13 | locus YNL067W, strain RPL9B, stronger effect = lower value 1.02 | locus YNL071W, strain lat1, stronger effect = lower value 1.02 | locus YNL128W, strain TEP1, stronger effect = lower value 1.02 | locus YNL183C, strain NPR1, stronger effect = lower value 0.951 | locus YNL209W, strain ssb2, stronger effect = lower value 1.01 | locus YNL233W, strain BNI4, stronger effect = lower value 1.05 | locus YNL248C, strain rpa49, stronger effect = lower value 1.03 | locus YNL250W, strain rad50, stronger effect = lower value 0.996 | locus YNL271C, strain bni1, stronger effect = lower value 0.994 | locus YNL298W, strain CLA4, stronger effect = lower value 1 | locus YNL307C, strain MCK1, stronger effect = lower value 1.01 | locus YNL322C, strain KRE1 (second series), stronger effect = lower value 1.02 | locus YNR049C, strain mso1, stronger effect = lower value 1.02 | locus YNR052C, strain pop2, stronger effect = lower value 0.997 | locus YOL006C, strain TOP1, stronger effect = lower value 1.01 | locus YOL012C, strain htz1 1.54 | locus YOL147C, strain pex11, stronger effect = lower value 1.01 | locus YOR001W, strain rrp6, stronger effect = lower value 0.984 | locus YOR061W, strain CKA2, stronger effect = lower value 1.02 | locus YOR069W, strain VPS5, stronger effect = lower value 1.02 | locus YOR070C, strain gyp1, stronger effect = lower value 1.01 | locus YOR080W, strain dia2, stronger effect = lower value 1.01 | locus YOR083W, strain WHI5, stronger effect = lower value 1.01 | locus YOR106W, strain vam3, stronger effect = lower value 1.01 | locus YOR136W, strain idh2, stronger effect = lower value 0.99 | locus YOR144C, strain elg1, stronger effect = lower value 0.999 | locus YOR184W, strain ser1, stronger effect = lower value 1.02 | locus YOR231W, strain MKK1, stronger effect = lower value 0.993 | locus YOR265W, strain rbl2, stronger effect = lower value 1.03 | locus YOR270C, strain vph1, stronger effect = lower value 1.08 | locus YOR290C, strain snf2, stronger effect = lower value 1.02 | locus YOR316C, strain cot1, stronger effect = lower value 0.999 | locus YPL051W, strain arl3, stronger effect = lower value 1.01 | locus YPL055C, strain LGE1, stronger effect = lower value 1.05 | locus YPL078C, strain atp4, stronger effect = lower value 1.02 | locus YPL106C, strain sse1, stronger effect = lower value 1.01 | locus YPL240C, strain hsp82, stronger effect = lower value 1.01 | locus YPL241C, strain CIN2, stronger effect = lower value 1.01 | locus YPL256C, strain CLN2, stronger effect = lower value 1.03 | locus YPR119W, strain clb2, stronger effect = lower value 0.995 | locus YPR141C, strain kar3, stronger effect = lower value 1 | locus YPR163C, strain tif3, stronger effect = lower value 1 | locus YPR167C, strain met16, stronger effect = lower value 1.02 | strain wtn01, stronger effect = lower value 1.03
